Where “and” joins values, the source holds several entries; their conditions need not be identical. Identical values can stand only once. In all, about 5,500 compounds went through this assay and about 2,000 (36%) were called active. Roughly 18% stayed inconclusive and do not appear here. Cut-off read from the data, not from the text of the source: active = normalized growth mostly below about 0.91 (no sharp cut-off); inconclusive = no clear call, values can overlap the other calls; inactive = mostly above about 0.92. The list shows a part of the results.
Test: chemical genetic growth profiling, strain panel (AID 1159580);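 note: tested at 20 µM; growth read once vehicle control cultures reached saturation at 30 °C; 1 = growth at the plate median or of vehicle wells; lower values mean less growth of the strain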
Conditions: S. cerevisiae deletion strains, growth OD
[1] = locus YNL322C, strain KRE1, hits give low values
[2] = locus YPL055C, strain LGE1, hits give low values

Measured: normalized growth

C=C(C)C1Cc2c(ccc3c2OC2COc4cc(OC)c(OC)cc4C2C3=O)O1 (centres undefined)
inactive: locus YAL040C, strain CLN3, hits give low values 1.07 | locus YCL061C, strain MRC1 (second series), hits give low values 0.98 | locus YDR363W, strain ESC2, hits give low values 0.99 | locus YER002W, strain NOP16, hits give low values 0.992 | locus YNL153C, strain GIM3, hits give low values 0.942 | locus YNL175C, strain NOP13, hits give low values 0.955 | locus YNL197C, strain WHI3, hits give low values 0.979 | locus YNL224C, strain SQS1, hits give low values 0.964 | [1] 0.98 | locus YOR083W, strain WHI5 (second series), hits give low values 0.958 | [2] 1.01

C=C(C)[C@H]1Cc2c(ccc3c2O[C@@H]2COc4cc(OC)c(OC)cc4[C@@H]2C3=O)O1
active: locus YBR009C, strain hhf1, hits give low values 0.892 | locus YER110C, hits give low values 1.11 [resistant] | locus YJL164C, strain tpk1, hits give low values 0.917 | locus YLR262C, strain YPT6 (second series), hits give low values 0.83 | locus YNL071W, strain lat1, hits give low values 0.894
inactive: locus YAL013W, strain DEP1, hits give low values 1.01 | locus YAL021C, strain ccr4, hits give low values 0.993 | locus YAL026C, strain drs2, hits give low values 0.962 | locus YAL030W, strain snc1, hits give low values 0.982 | locus YBL061C, strain skt5, hits give low values 0.994 | locus YBR021W, strain FUR4, hits give low values 0.975 | locus YBR023C, strain chs3, hits give low values 0.962 | locus YBR171W, strain sec66, hits give low values 0.979 | locus YBR229C, strain ROT2, hits give low values 1.01 | locus YBR231C, strain swc5, hits give low values 1 | locus YBR279W, strain paf1, hits give low values 1.06 | locus YCL011C, strain gbp2, hits give low values 0.936 | locus YCL016C, strain dcc1, hits give low values 0.926 | locus YCL029C, strain bik1, hits give low values 1.03 | locus YCL061C, strain MRC1, hits give low values 1 | locus YCL069W, strain vba3, hits give low values 0.997 | locus YCR088W, strain abp1, hits give low values 1.03 | locus YDL005C, strain med2, hits give low values 0.99 | locus YDL035C, strain GPR1, hits give low values 0.956 | locus YDL040C, strain nat1, hits give low values 0.986 | locus YDL074C, strain BRE1, hits give low values 0.926 | locus YDL101C, strain DUN1, hits give low values 0.992 | locus YDL185W, strain tfp1, hits give low values 1.02 | locus YDL192W, strain arf1, hits give low values 1.02 | locus YDR001C, strain nth1, hits give low values 1.01 | locus YDR069C, strain doa4, hits give low values 0.991 | locus YDR101C, strain arx1, hits give low values 1 | locus YDR137W, strain rgp1, hits give low values 0.853 | locus YDR159W, strain sac3, hits give low values 0.984 | locus YDR162C, strain NBP2, hits give low values 0.966 | locus YDR195W, strain ref2 1.13 | locus YDR297W, strain sur2, hits give low values 0.966 | locus YDR318W, strain mcm21, hits give low values 1 | locus YDR334W, strain swr1, hits give low values 1.04 | locus YDR335W, strain msn5, hits give low values 1 | locus YDR388W, hits give low values 1.01 | locus YDR392W, strain spt3, hits give low values 0.762 | locus YDR502C, strain sam2, hits give low values 1 | locus YEL003W, strain gim4, hits give low values 0.981 | locus YEL037C, strain rad23, hits give low values 1.02 | locus YEL061C, strain CIN8 (second series), hits give low values 1.03 | locus YEL061C, strain CIN8, hits give low values 1 | locus YER015W, strain faa2, hits give low values 0.982 | locus YER016W, strain bim1, hits give low values 0.986 | locus YER111C, strain swi4, hits give low values 1.02 | locus YER155C, strain BEM2 (second series), hits give low values 1.07 | locus YER155C, strain BEM2, hits give low values 1 | locus YER167W, strain BCK2, hits give low values 0.966 | locus YFR010W, strain ubp6, hits give low values 1.01 | locus YGL078C, strain dbp3, hits give low values 1.01 | locus YGL086W, strain mad1, hits give low values 0.993 | locus YGL167C, strain pmr1, hits give low values 0.97 | locus YGL173C, strain kem1, hits give low values 0.98 | locus YGL227W, strain vid30, hits give low values 1.01 | locus YGL240W, strain doc1, hits give low values 0.999 | locus YGL248W, strain PDE1, hits give low values 0.993 | locus YGL253W, strain hxk2, hits give low values 0.964 | locus YGR135W, strain pre9, hits give low values 0.996 | locus YGR229C, strain SMI1, hits give low values 0.924 | locus YGR252W, strain gcn5, hits give low values 0.914 | locus YHR013C, strain ard1, hits give low values 1 | locus YHR027C, strain rpn1, hits give low values 0.975 | locus YHR030C, strain SLT2, hits give low values 1.01 and 0.915 | locus YHR079C, strain IRE1 (second series), hits give low values 1.02 | locus YHR079C, strain IRE1, hits give low values 0.95 | locus YHR094C, strain hxt1, hits give low values 1.02 | locus YHR129C, strain ARP1, hits give low values 1.01 | locus YHR142W, strain chs7, hits give low values 0.972 | locus YHR200W, strain rpn10, hits give low values 0.996 | locus YIL066C, strain RNR3, hits give low values 0.968 | locus YIL073C, strain SPO22, hits give low values 1.04 | locus YIL125W, strain kgd1, hits give low values 1.01 | locus YIR030C, strain dcg1, hits give low values 1.02 | locus YJL092W, strain hpr5, hits give low values 1.01 | locus YJL095W, strain BCK1 (second series), hits give low values 0.967 | locus YJL095W, strain BCK1, hits give low values 0.958 and 0.936 | locus YJL115W, strain asf1, hits give low values 1.02 | locus YJL129C, strain trk1, hits give low values 0.901 | locus YJL134W, strain LCB3, hits give low values 1.01 | locus YJL154C, strain vps35, hits give low values 1 | locus YJL166W, strain qcr8, hits give low values 0.932 | locus YJL168C, strain set2, hits give low values 1.04 | locus YJL187C, strain SWE1 (second series), hits give low values 0.982 | locus YJL187C, strain SWE1, hits give low values 0.993 | locus YJR043C, strain POL32, hits give low values 0.973 | locus YJR066W, strain TOR1, hits give low values 0.851 | locus YJR075W, strain HOC1, hits give low values 0.983 | locus YKL009W, strain mrt4, hits give low values 1.03 | locus YKL068W, hits give low values 1 | locus YKL085W, strain MDH1 (second series), hits give low values 1 | locus YKL085W, strain MDH1, hits give low values 1 | locus YKL160W, strain elf1, hits give low values 0.95 | locus YKL190W, strain CNB1, hits give low values 1 | locus YKR001C, strain vps1, hits give low values 0.947 | locus YKR026C, strain gcn3, hits give low values 1 | locus YKR091W, strain srl3, hits give low values 0.991 | locus YLL001W, strain dnm1, hits give low values 0.983 | locus YLL026W, hits give low values 0.976 | locus YLL041C, strain sdh2, hits give low values 0.99 | locus YLR027C, strain aat2, hits give low values 0.978 | locus YLR039C, strain RIC1, hits give low values 0.936 | locus YLR058C, strain SHM2, hits give low values 1.01 | locus YLR102C, strain apc9, hits give low values 1.02 | locus YLR113W, strain HOG1, hits give low values 0.968 | locus YLR221C, strain rsa3, hits give low values 0.921 | locus YLR258W, strain gsy2, hits give low values 0.958 | locus YLR262C, strain YPT6, hits give low values 0.99 | locus YLR268W, strain sec22, hits give low values 0.978 | locus YLR320W, strain mms22, hits give low values 0.891 | locus YLR330W, strain CHS5, hits give low values 1.02 | locus YLR342W, strain FKS1 (second series), hits give low values 1.02 | locus YLR342W, strain FKS1, hits give low values 1.01 | locus YLR357W, strain rsc2, hits give low values 1.09 | locus YLR370C, strain arc18, hits give low values 0.975 | locus YLR371W, strain rom2, hits give low values 1.02 | locus YLR384C, strain iki3, hits give low values 1.03 | locus YLR418C, strain cdc73, hits give low values 0.917 | locus YML016C, strain PPZ1, hits give low values 1.01 | locus YML032C, strain rad52, hits give low values 1.01 | locus YML120C, strain ndi1, hits give low values 0.95 | locus YML124C, strain tub3, hits give low values 1.01 | locus YMR058W, strain fet3, hits give low values 0.994 | locus YMR078C, strain ctf18, hits give low values 1.01 | locus YMR125W, strain sto1, hits give low values 1.05 | locus YMR129W, hits give low values 1 | locus YMR205C, strain PFK2, hits give low values 0.929 | locus YMR223W, strain ubp8, hits give low values 1 | locus YMR231W, strain pep5, hits give low values 0.983 | locus YMR307W, strain GAS1, hits give low values 1 | locus YNL067W, strain RPL9B, hits give low values 0.987 | locus YNL128W, strain TEP1, hits give low values 0.995 | locus YNL183C, strain NPR1, hits give low values 0.886 | locus YNL209W, strain ssb2, hits give low values 0.979 | locus YNL233W, strain BNI4, hits give low values 0.976 | locus YNL248C, strain rpa49, hits give low values 1.06 | locus YNL250W, strain rad50, hits give low values 1.02 | locus YNL271C, strain bni1, hits give low values 1.02 | locus YNL298W, strain CLA4, hits give low values 1.01 | locus YNL307C, strain MCK1, hits give low values 0.962 | locus YNL322C, strain KRE1 (second series), hits give low values 0.991 | [1] 1 | locus YNR049C, strain mso1, hits give low values 1.01 | locus YNR052C, strain pop2, hits give low values 1.01 | locus YOL006C, strain TOP1, hits give low values 0.944 | locus YOL012C, strain htz1 0.818 | locus YOL147C, strain pex11, hits give low values 1.03 | locus YOR001W, strain rrp6, hits give low values 0.967 | locus YOR061W, strain CKA2, hits give low values 1 | locus YOR069W, strain VPS5, hits give low values 1 | locus YOR070C, strain gyp1, hits give low values 0.961 | locus YOR080W, strain dia2, hits give low values 0.994 | locus YOR083W, strain WHI5, hits give low values 0.969 | locus YOR106W, strain vam3, hits give low values 0.974 | locus YOR136W, strain idh2, hits give low values 1.01 | locus YOR144C, strain elg1, hits give low values 1 | locus YOR184W, strain ser1, hits give low values 0.952 | locus YOR231W, strain MKK1, hits give low values 0.94 | locus YOR265W, strain rbl2, hits give low values 0.973 | locus YOR270C, strain vph1, hits give low values 0.853 | locus YOR290C, strain snf2, hits give low values 0.985 | locus YOR316C, strain cot1, hits give low values 1.01 | locus YPL051W, strain arl3, hits give low values 0.963 | [2] 0.942 | locus YPL078C, strain atp4, hits give low values 1.03 | locus YPL106C, strain sse1, hits give low values 0.977 | locus YPL240C, strain hsp82, hits give low values 0.975 | locus YPL241C, strain CIN2, hits give low values 1.01 | locus YPL256C, strain CLN2, hits give low values 0.942 | locus YPR119W, strain clb2, hits give low values 1.01 | locus YPR141C, strain kar3, hits give low values 1.04 | locus YPR163C, strain tif3, hits give low values 0.933 | locus YPR167C, strain met16, hits give low values 1 | strain wtn01, hits give low values 1.03

From PubChem BioAssay AID1159580 (chemical genetic matrix, 2015)
